Experimental data taken from PubChem BioAssay AID1159580 (chemical genetic matrix, 2015).
Screen size: about 5,500 compounds; about 2,000 (36%) were called active. Inconclusive results (about 18%) are left out. This is one part of the list. Unmarked numbers belong to inactive results. Rule as the data show it: active = normalized growth mostly below about 0.91 (no sharp cut-off); inconclusive = no clear call, values can overlap the other calls; inactive = mostly above about 0.92.

Assay: chemical genetic growth profiling, strain panel (AID 1159580);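 also: tested at 20 µM; growth read once vehicle control cultures reached saturation at 30 °C; 1 = growth at the plate median or of vehicle wells; lower values mean less growth of the strain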
Conditions: growth OD

## CN1CCC(=C2c3ccccc3Sc3ccccc32)CC1
S. cerevisiae deletion strains, locus YJR075W, strain HOC1, stronger effect = lower value
  normalized growth: 0.935
S. cerevisiae deletion strains, locus YKL009W, strain mrt4, stronger effect = lower value
  normalized growth: 0.982
S. cerevisiae deletion strains, locus YKL068W, stronger effect = lower value
  normalized growth: 1
S. cerevisiae deletion strains, locus YKL085W, strain MDH1 (second series), stronger effect = lower value
  normalized growth: 0.999
S. cerevisiae deletion strains, locus YKL085W, strain MDH1, stronger effect = lower value
  normalized growth: 0.999
S. cerevisiae deletion strains, locus YKL160W, strain elf1, stronger effect = lower value
  normalized growth: 1
S. cerevisiae deletion strains, locus YKL190W, strain CNB1, stronger effect = lower value
  normalized growth: 1
S. cerevisiae deletion strains, locus YKR001C, strain vps1, stronger effect = lower value
  normalized growth: 0.996
S. cerevisiae deletion strains, locus YKR026C, strain gcn3, stronger effect = lower value
  normalized growth: 1.03
S. cerevisiae deletion strains, locus YKR091W, strain srl3, stronger effect = lower value
  normalized growth: 1.03
S. cerevisiae deletion strains, locus YLL001W, strain dnm1, stronger effect = lower value
  normalized growth: 1.03
S. cerevisiae deletion strains, locus YLL026W, stronger effect = lower value
  normalized growth: 1.02
S. cerevisiae deletion strains, locus YLL041C, strain sdh2, stronger effect = lower value
  normalized growth: 1.01
S. cerevisiae deletion strains, locus YLR027C, strain aat2, stronger effect = lower value
  normalized growth: 1.02
S. cerevisiae deletion strains, locus YLR039C, strain RIC1, stronger effect = lower value
  normalized growth: 1.34 [resistant] (active)
S. cerevisiae deletion strains, locus YLR058C, strain SHM2, stronger effect = lower value
  normalized growth: 1
S. cerevisiae deletion strains, locus YLR102C, strain apc9, stronger effect = lower value
  normalized growth: 1.01
S. cerevisiae deletion strains, locus YLR113W, strain HOG1, stronger effect = lower value
  normalized growth: 0.979
S. cerevisiae deletion strains, locus YLR221C, strain rsa3, stronger effect = lower value
  normalized growth: 1
S. cerevisiae deletion strains, locus YLR258W, strain gsy2, stronger effect = lower value
  normalized growth: 1.04
S. cerevisiae deletion strains, locus YLR262C, strain YPT6 (second series), stronger effect = lower value
  normalized growth: 1.13
S. cerevisiae deletion strains, locus YLR262C, strain YPT6, stronger effect = lower value
  normalized growth: 1.44 [resistant] (active)
S. cerevisiae deletion strains, locus YLR268W, strain sec22, stronger effect = lower value
  normalized growth: 1.06
S. cerevisiae deletion strains, locus YLR320W, strain mms22, stronger effect = lower value
  normalized growth: 1.01
S. cerevisiae deletion strains, locus YLR330W, strain CHS5, stronger effect = lower value
  normalized growth: 0.994
S. cerevisiae deletion strains, locus YLR342W, strain FKS1 (second series), stronger effect = lower value
  normalized growth: 0.859
S. cerevisiae deletion strains, locus YLR342W, strain FKS1, stronger effect = lower value
  normalized growth: 1.03
S. cerevisiae deletion strains, locus YLR357W, strain rsc2, stronger effect = lower value
  normalized growth: 1.04
S. cerevisiae deletion strains, locus YLR370C, strain arc18, stronger effect = lower value
  normalized growth: 1.02
S. cerevisiae deletion strains, locus YLR371W, strain rom2, stronger effect = lower value
  normalized growth: 1.02
S. cerevisiae deletion strains, locus YLR384C, strain iki3, stronger effect = lower value
  normalized growth: 1.02
S. cerevisiae deletion strains, locus YLR418C, strain cdc73, stronger effect = lower value
  normalized growth: 0.874
S. cerevisiae deletion strains, locus YML016C, strain PPZ1, stronger effect = lower value
  normalized growth: 0.998
S. cerevisiae deletion strains, locus YML032C, strain rad52, stronger effect = lower value
  normalized growth: 1.01
S. cerevisiae deletion strains, locus YML120C, strain ndi1, stronger effect = lower value
  normalized growth: 0.985
S. cerevisiae deletion strains, locus YML124C, strain tub3, stronger effect = lower value
  normalized growth: 1.02
S. cerevisiae deletion strains, locus YMR058W, strain fet3, stronger effect = lower value
  normalized growth: 1.01
S. cerevisiae deletion strains, locus YMR078C, strain ctf18, stronger effect = lower value
  normalized growth: 1
S. cerevisiae deletion strains, locus YMR125W, strain sto1, stronger effect = lower value
  normalized growth: 1.03
S. cerevisiae deletion strains, locus YMR129W, stronger effect = lower value
  normalized growth: 1.01
S. cerevisiae deletion strains, locus YMR205C, strain PFK2, stronger effect = lower value
  normalized growth: 1.06
S. cerevisiae deletion strains, locus YMR223W, strain ubp8, stronger effect = lower value
  normalized growth: 0.962
S. cerevisiae deletion strains, locus YMR231W, strain pep5, stronger effect = lower value
  normalized growth: 1.02
S. cerevisiae deletion strains, locus YMR263W, strain SAP30, stronger effect = lower value
  normalized growth: 0.969
S. cerevisiae deletion strains, locus YMR307W, strain GAS1, stronger effect = lower value
  normalized growth: 1.05
S. cerevisiae deletion strains, locus YNL067W, strain RPL9B, stronger effect = lower value
  normalized growth: 0.997
S. cerevisiae deletion strains, locus YNL071W, strain lat1, stronger effect = lower value
  normalized growth: 1.01
S. cerevisiae deletion strains, locus YNL128W, strain TEP1, stronger effect = lower value
  normalized growth: 1.01
S. cerevisiae deletion strains, locus YNL153C, strain GIM3, stronger effect = lower value
  normalized growth: 0.982
S. cerevisiae deletion strains, locus YNL183C, strain NPR1, stronger effect = lower value
  normalized growth: 0.892
S. cerevisiae deletion strains, locus YNL209W, strain ssb2, stronger effect = lower value
  normalized growth: 1
S. cerevisiae deletion strains, locus YNL233W, strain BNI4, stronger effect = lower value
  normalized growth: 1
S. cerevisiae deletion strains, locus YNL248C, strain rpa49, stronger effect = lower value
  normalized growth: 0.958
S. cerevisiae deletion strains, locus YNL250W, strain rad50, stronger effect = lower value
  normalized growth: 1.01
S. cerevisiae deletion strains, locus YNL271C, strain bni1, stronger effect = lower value
  normalized growth: 1.02
S. cerevisiae deletion strains, locus YNL298W, strain CLA4, stronger effect = lower value
  normalized growth: 1
S. cerevisiae deletion strains, locus YNL307C, strain MCK1, stronger effect = lower value
  normalized growth: 0.993
S. cerevisiae deletion strains, locus YNL322C, strain KRE1 (second series), stronger effect = lower value
  normalized growth: 1.03
S. cerevisiae deletion strains, locus YNL322C, strain KRE1, stronger effect = lower value
  normalized growth: 1.01
S. cerevisiae deletion strains, locus YNR049C, strain mso1, stronger effect = lower value
  normalized growth: 1.02
S. cerevisiae deletion strains, locus YNR052C, strain pop2, stronger effect = lower value
  normalized growth: 0.973
S. cerevisiae deletion strains, locus YOL006C, strain TOP1, stronger effect = lower value
  normalized growth: 0.879
S. cerevisiae deletion strains, locus YOL012C, strain htz1
  normalized growth: 0.875
S. cerevisiae deletion strains, locus YOL147C, strain pex11, stronger effect = lower value
  normalized growth: 1.01
S. cerevisiae deletion strains, locus YOR001W, strain rrp6, stronger effect = lower value
  normalized growth: 0.97
S. cerevisiae deletion strains, locus YOR061W, strain CKA2, stronger effect = lower value
  normalized growth: 1.01
S. cerevisiae deletion strains, locus YOR069W, strain VPS5, stronger effect = lower value
  normalized growth: 0.996
S. cerevisiae deletion strains, locus YOR070C, strain gyp1, stronger effect = lower value
  normalized growth: 1.02
S. cerevisiae deletion strains, locus YOR080W, strain dia2, stronger effect = lower value
  normalized growth: 1.03
S. cerevisiae deletion strains, locus YOR083W, strain WHI5, stronger effect = lower value
  normalized growth: 0.96
S. cerevisiae deletion strains, locus YOR106W, strain vam3, stronger effect = lower value
  normalized growth: 0.966
S. cerevisiae deletion strains, locus YOR136W, strain idh2, stronger effect = lower value
  normalized growth: 1.04
S. cerevisiae deletion strains, locus YOR144C, strain elg1, stronger effect = lower value
  normalized growth: 1.01
S. cerevisiae deletion strains, locus YOR184W, strain ser1, stronger effect = lower value
  normalized growth: 1.03
S. cerevisiae deletion strains, locus YOR231W, strain MKK1, stronger effect = lower value
  normalized growth: 0.99
S. cerevisiae deletion strains, locus YOR265W, strain rbl2, stronger effect = lower value
  normalized growth: 1.02
S. cerevisiae deletion strains, locus YOR270C, strain vph1, stronger effect = lower value
  normalized growth: 0.933
S. cerevisiae deletion strains, locus YOR290C, strain snf2, stronger effect = lower value
  normalized growth: 0.973
S. cerevisiae deletion strains, locus YOR316C, strain cot1, stronger effect = lower value
  normalized growth: 1.01
S. cerevisiae deletion strains, locus YPL051W, strain arl3, stronger effect = lower value
  normalized growth: 0.974
S. cerevisiae deletion strains, locus YPL055C, strain LGE1, stronger effect = lower value
  normalized growth: 0.958
S. cerevisiae deletion strains, locus YPL078C, strain atp4, stronger effect = lower value
  normalized growth: 0.983
S. cerevisiae deletion strains, locus YPL106C, strain sse1, stronger effect = lower value
  normalized growth: 1.09
S. cerevisiae deletion strains, locus YPL240C, strain hsp82, stronger effect = lower value
  normalized growth: 1.02
S. cerevisiae deletion strains, locus YPL241C, strain CIN2, stronger effect = lower value
  normalized growth: 1
S. cerevisiae deletion strains, locus YPL256C, strain CLN2, stronger effect = lower value
  normalized growth: 0.995
S. cerevisiae deletion strains, locus YPR119W, strain clb2, stronger effect = lower value
  normalized growth: 1.01
S. cerevisiae deletion strains, locus YPR141C, strain kar3, stronger effect = lower value
  normalized growth: 1.01
S. cerevisiae deletion strains, locus YPR163C, strain tif3, stronger effect = lower value
  normalized growth: 0.993
S. cerevisiae deletion strains, locus YPR167C, strain met16, stronger effect = lower value
  normalized growth: 1.01
S. cerevisiae deletion strains, strain wtn01, stronger effect = lower value
  normalized growth: 1.02
S. cerevisiae strains, strain wild type, stronger effect = lower value
  normalized growth: 0.993
